Inconclusive results are not listed. Where a call stands in place of a potency, no number is given. Values without a mark were called inactive. The source made the active and inactive calls. Calls follow the shape of the dose curve; as a rule, active = well fitted cell-killing curve with a large enough effect; inconclusive = small, poorly fitted or top-dose-only effect, or effect the other way; inactive = flat fitted curve, though single readings scatter.

The experiment relates to CASKI. Kind of experiment: Primary qHTS to identify gynecologic anti-cancer compounds using libraries of approved drugs and bioactive compounds (AID 1345084). Also: nearly all actives have a fitted effect of over 55% in size. The note with it: Gynecologic cancer cell panel viability, ATPlite luminescence, 48 h; series mostly up to 57.5 µM. In a few lines: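 Cells, 1,000 per well, were allowed to settle for 16 h at 37 C before compound addition. Five concentrations were tested for 48 h, and viability was read by ATPlite luminescence after 15 min at room temperature.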
(In general: In qHTS, concentration-response curves come from the screen itself.)
Regarding `CC(=O)OC1C(O)CC2(C)C(CCC(C)C23Cc2c(O)cc(CO)c(C=O)c2O3)C1(C)C` (stereo not given), the Potency result was “inactive”. With `C/C(=C\CCC(C)CCO)C(=O)OC1(C)CCC2C(C(=O)O)=COC(OC3OC(CO)C(O)C(O)C3O)C21` (stereo not given), the Potency entry is “inactive”. As for `NC1(C(=O)NC(CCO)c2ccc(Cl)cc2)CCN(c2ncnc3[nH]ccc23)CC1` (stereo not given), the Potency entry was “inactive”. As to `CC1(C)CCCC2(C)C(C(=O)O)=CCC12` (stereo not given), the Potency result was “inactive”. In the case of `CCC(C)/C=C(C)/C=C/c1cc2c(cn1)C(=O)C(C)(OC(C)=O)C(O)=C2Cl` (stereo not given), the Potency result is “inactive”.

Regarding `O=S(=O)(Nc1ccccn1)c1ccc(N=Cc2c(O)[nH]c3ccc4ncsc4c23)cc1`, the activity change, negative = cytotoxicity was 20.8% [at 11.6 µM]. On to `CC(O)/C=C/C1(O)C(C)C(O[C@@H]2O[C@H](CO)[C@@H](O)[C@H](O)[C@H]2O)C(O)CC1(C)C` (stereo not given in full), for which the Potency entry is “inactive”. `C[C@@H]1O[C@@H](O[C@H]2[C@H](OC(=O)[C@]34CCC(C)(C)C[C@H]3C3=CCC5[C@@]6(C)CC[C@H](O[C@@H]7O[C@H](C(=O)O)[C@@H](O)[C@H](O)[C@H]7O[C@@H]7O[C@H](CO)[C@H](O)[C@H](O)[C@H]7O)[C@@](C)(C=O)C6CC[C@@]5(C)[C@]3(C)C[C@H]4O)O[C@H](C)[C@H](O[C@@H]3O[C@H](C)[C@H](O)[C@H](O)[C@H]3O)[C@@H]2O)[C@H](O)[C@H](O)[C@H]1O[C@@H]1OC[C@@H](O)[C@H](O[C@@H]2O[C@H](CO)[C@@H](O)[C@H](O)[C@H]2O)[C@H]1O` (stereo not given in full): the activity change, negative = cytotoxicity is 4.26% [at 6.55 µM]. On to `COC(=O)C12CCC(C)C(C)C1C1=CCC3C4(C)CCC(OC(C)=O)C(C)(C)C4CCC3(C)C1(C)CC2` (stereo not given), for which the Potency entry was “inactive”.

`CCOc1cc(CC(=O)NC(CC(C)C)c2ccccc2N2CCCCC2)ccc1C(=O)O` (stereo not given): the Potency entry was “inactive”. Take `COC1=CC(=O)CC(C)C12Oc1cc(OC)cc(O)c1C2=O` (stereo not given): the Potency result is “inactive”. In the case of `O=C1CCC(=O)N(O)CCCCCNC(=O)CCC(=O)N(O)CCOCCNC(=O)CCC(=O)N(O)CCCCCN1`, the Potency entry is “inactive”. Take `CCc1ccc(Cc2ccc3c(c2)[C@]2(OC3)O[C@H](CO)[C@@H](O)[C@H](O)[C@H]2O)cc1`: the Potency result is “inactive”. Consider `C=C(C(=O)O)C1CCC2(C)CCC(O)C(=C)C2C1` (stereo not given), for which the Potency entry was “inactive”.

In the case of `C=C(C)C1CCC2(C(=O)O[C@@H]3O[C@H](CO[C@@H]4O[C@H](CO)[C@@H](O)[C@H](O)[C@H]4O)[C@@H](O)[C@H](O[C@@H]4O[C@@H](C)[C@H](O)[C@@H](O)[C@H]4O)[C@H]3O)CCC3(C(=O)O)C(CCC4C5(C)CCC(O)C(C)(C)C5CCC43C)C12` (stereo not given in full), the activity change, negative = cytotoxicity was 13.9% [at 11.6 µM]. For the compound `CC(NC(=O)C(O)C(C)C)C(=O)NC1C(=O)N(C)CCc2ccccc21` (stereo not given), the Potency result is “inactive”.

For the compound `CNC(C)C(=O)NC(C(=O)N1CCCC1c1nc(C(=O)c2ccc(F)cc2)cs1)C1CCCCC1` (stereo not given), the Potency entry was “inactive”. Take `CC(=O)O[C@@H]1[C@H](O)[C@@H](O[C@@H]2O[C@@H](C)[C@H](O[C@@H]3OC[C@@H](O)[C@H](O[C@@H]4OC[C@@H](O)[C@H](O)[C@H]4O)[C@H]3O)[C@@H](O[C@@H]3O[C@H](CO)[C@@H](O)[C@H](O)[C@H]3O)[C@H]2O)[C@H](OC(=O)[C@]23CCC(C)(C)C[C@H]2C2=CCC4[C@@]5(C)CC[C@H](O[C@@H]6O[C@H](C(=O)O)[C@@H](O)[C@H](O[C@@H]7OC[C@@H](O)[C@H](O)[C@H]7O)[C@H]6O[C@@H]6O[C@H](CO)[C@H](O)[C@H](O)[C@H]6O)[C@@](C)(C=O)C5CC[C@@]4(C)[C@]2(C)CC3)O[C@@H]1C` (stereo not given in full): the activity change, negative = cytotoxicity was -13.6% [at 6.55 µM]. For `CCN(Cc1cccnc1)C(=O)CN(c1ccc(OC)nc1)S(=O)(=O)c1ccccc1C`, the Potency result was “inactive”. With `COc1ccc(CN2C(=O)C(=O)c3cc(S(=O)(=O)N4CCC[C@H]4COc4cccnc4)ccc32)cc1`, the Potency result was “inactive”. For the compound `CC1=CC(=O)[C@]2(O[C@@H]3O[C@@H](C)[C@H](O)[C@@H](O)[C@H]3OC(=O)/C=C/c3ccccc3)C=CO[C@@H](O[C@@H]3O[C@H](CO)[C@@H](O)[C@H](O)[C@H]3O)[C@H]12`, the Potency entry was “inactive”. With `O=C(O)c1ccccc1NC(=O)N1CCC(c2ccccc2C(F)(F)F)CC1`, the Potency result was “inactive”.

For `Nc1nc2c(ncn2[C@@H]2O[C@H](CO)[C@@H](O)[C@H]2O)c(=O)[nH]1`, the Potency result was “inactive”. On to `C/C1=C\C[C@]2(C)C(=O)C(O)=C([C@H](C)CO)[C@H]2C/C=C(\C)[C@@H](O)CC/C(C)=C/CC1`, for which the Potency entry was “inactive”. Take `C[C@]12C[C@@H](O)[C@@H]3C[C@@]1(O[C@@H]1O[C@H](CO)[C@@H](O)[C@H](O)[C@H]1O)[C@]3(COC(=O)c1ccccc1)C(=O)O2`: the Potency entry was “inactive”.

Values taken from PubChem BioAssay (NCATS).
